Structures are written as SMILES. In all, about 16,000 compounds went through this assay and about 4,000 (25%) were called active. Roughly 26% stayed inconclusive and do not appear here. Calls come from the whole dose curve; as a rule, active = well fitted curve in the direction sought with a large enough effect; inconclusive = small, poorly fitted or top-dose-only effect, or effect the other way; inactive = no such curve, though single readings can be large or run the other way. Only a sample is shown.
% is set by controls: 0 for no effect and ±100 for the full control effect.

Cytochrome P450 2C9 (Homo sapiens), sequence (P11712 whole entry, looked up): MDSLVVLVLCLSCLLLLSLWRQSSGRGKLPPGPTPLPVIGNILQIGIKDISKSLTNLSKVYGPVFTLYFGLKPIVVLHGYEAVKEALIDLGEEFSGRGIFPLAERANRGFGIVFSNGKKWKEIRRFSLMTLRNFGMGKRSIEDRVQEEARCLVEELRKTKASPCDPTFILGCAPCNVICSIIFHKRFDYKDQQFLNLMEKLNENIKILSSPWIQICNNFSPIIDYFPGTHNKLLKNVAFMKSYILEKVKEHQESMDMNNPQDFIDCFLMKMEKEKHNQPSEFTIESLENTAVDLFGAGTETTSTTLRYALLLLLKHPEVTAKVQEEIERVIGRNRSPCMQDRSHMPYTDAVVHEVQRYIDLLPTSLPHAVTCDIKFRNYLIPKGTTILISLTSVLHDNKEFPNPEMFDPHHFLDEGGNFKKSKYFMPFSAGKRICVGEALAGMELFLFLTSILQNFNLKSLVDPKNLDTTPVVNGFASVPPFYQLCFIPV

The assay addresses Cytochrome P450 2C9 (Homo sapiens) (UniProt P11712). Description: Cytochrome panel assay with activity outcomes. Particulars: recombinant CYP, pro-luciferin dealkylation, luminescence, p450-cyp2c9; series mostly up to 57.1 µM; activity, negative = inhibition: at the top concentration.
As a reminder, the AC50 is the midpoint of the concentration-response curve, whichever way the signal moves. Turning to `COC(=O)C(Cc1ccc(OC(=O)c2ccc(Cl)cc2)cc1)N1Cc2ccccc2C1=O` (stereo not given), the AC50 was 3.16 µM (active).
Turning to `S=C(Nc1ccccc1)Nc1ccc(OCc2ccccc2)cc1`, the “activity, negative = inhibition” value is -35.1% (inactive).
Turning to `COC(=O)Nc1nc2ccc(Sc3ccccc3)cc2[nH]1`, the “activity, negative = inhibition” value was 4.03% [at 25.6 µM] (inactive).
Still for that read-out and setting: to `c1ccc2[nH]c(NC3=NCCC3)nc2c1` belongs 6.69% (inactive).
For the compound `Cc1cccc(NC(=S)c2nc3ccccc3s2)c1`, the “activity, negative = inhibition” value was -11.2% (inactive).
`CN1CCC(N(C)C(=O)CCc2nc3ccccc3c(=O)[nH]2)CC1`: the “activity, negative = inhibition” value was -13.2% (inactive).
In the case of `COC(=O)C(C)(C(=O)OC)c1ccc([N+](=O)[O-])cn1`, the “activity, negative = inhibition” value is -2.26% (inactive).
Take `CC1=C(C(N)=O)C(c2cccs2)n2nc(-c3cccc(Cl)c3)nc2N1` (stereo not given): the AC50 is 12.6 µM (active).
On the same count and under the same terms, as for `O=c1c(-c2ccccc2)nc2cnc(N3CCOCC3)nc2n1CCc1ccccc1`, the figure is 7.94 µM (active).
`CCn1c(-c2nonc2NC(=O)c2ccccc2)nc2ccccc21`: the concentration at half-maximal activity (AC50) was 0.501 µM (active).
For `COC(=O)[C@@H]1O[C@@H](c2c(OC)c(OC)c(C)c(OC)c2OC)[C@H](C)[C@@H](O)[C@@H]1C`, the activity, negative = inhibition is 14.6% [at 11.4 µM] (inactive).
As to `O=C1CCCCC(=O)c2ccccc2N1`, the “activity, negative = inhibition” value was -20.6% (inactive).
For the compound `COc1ccc(-n2c(C)nn(C)c2=O)cc1`, the “activity, negative = inhibition” value is -0.617% (inactive).
Same read-out and setting: as for `CCOC(=O)c1nc(N)sc1C(=O)OCC`, the figure is 5.81% (inactive).
For `Cn1c(=O)c2[nH]c(C3CCCC3)nc2n(C)c1=O`, the “activity, negative = inhibition” value was -12.4% (inactive).
In the case of `C/C(=N\Nc1ccc([N+](=O)[O-])cc1)c1cccc(N)c1`, the half-maximal activity concentration (AC50) was 5.62 µM (active).
Consider `O=C1c2ccccc2NC(c2ccc(F)cc2)N1Cc1ccco1` (stereo not given), for which the AC50 is 3.16 µM (active).
`COc1cccc(/C=N/NC(=O)c2cc(-c3cccn3C)n[nH]2)c1`: the “activity, negative = inhibition” value was 10.1% (inactive).
On the same count and under the same terms, to `Cc1ccc(NCC(=O)N/N=C\c2ccc([N+](=O)[O-])o2)cc1` belongs -22.6% (inactive).
As for `C/C(=N\OC(=O)c1ccccc1)c1cc(-c2ccc(Cl)cc2)no1`, the “activity, negative = inhibition” value is 8.59% (inactive).
As to `N#C/C(=C/c1cccc(C(F)(F)F)c1)c1nc(CCN2C(=O)c3ccccc3C2=O)cs1`, the concentration at half-maximal activity (AC50) is 0.178 µM (active).
As for `CN1CCN(S(=O)(=O)c2cc([N+](=O)[O-])ccc2N2CCCCCC2)CC1`, the “activity, negative = inhibition” value was -19.8% (inactive).
For the compound `CCOC(=O)c1[nH]c(COC(=O)CCOc2ccccc2OC)c(C(=O)OCC)c1C`, the concentration at half-maximal activity (AC50) is 4.47 µM (active).
With `COCCn1c(=O)cnc2cnc(Oc3cccc(Cl)c3)nc21`, the concentration at half-maximal activity (AC50) was 15.8 µM (active).
Consider `O=C(C/C=N/OCc1ccc(F)cc1Cl)c1cnc(-c2ccccc2)s1`, for which the AC50 is 3.98 µM (active).
Regarding `Cc1ccc(C(=O)Cn2nnc3c(sc4nc5c(c(-c6ccccc6)c43)CCC5)c2=O)cc1`, the half-maximal activity concentration (AC50) is 3.55 µM (active).
In the case of `CCOC(=O)c1[nH]c(C(=O)O)c(CCN(CC)CC)c1C`, the “activity, negative = inhibition” value was -0.374% (inactive).
As for `Cc1c(Cl)cccc1Nc1ccccc1C(=O)O`, the AC50 was 3.16 µM (active).
On the same count and under the same terms, as for `Cc1c(/N=C/c2ccco2)n(Cc2ccccc2)c2ccccc12`, the figure is 14.1 µM (active).
Regarding `CCN(CC)C(=O)CSc1nnc(-c2ccco2)n1N`, the “activity, negative = inhibition” value was -16.2% (inactive).
Same read-out and setting: as for `C[N+]1(NCC[N@@+]2(C)CCc3ccccc3C2)CCCCC1`, the figure is 5.5% [at 11.4 µM] (inactive); as for `COc1cc(/C=C\c2ccc(OC)cc2OC)cc(OC)c1`, -27.9% (inactive); as for `CC(C)NC(=O)N1CCC2(CC1)CCN(C(=O)c1ccncc1)CC2`, -8.98% (inactive).
As for `N#Cc1cccc(-c2nc3cnc(N4CCOCC4)nc3n(C3CC3)c2=O)c1`, the “activity, negative = inhibition” value is -15.8% (inactive).
As for `CCOC(=O)N1CCN(C(=O)c2oc3ccc(S(=O)(=O)N4CCCCC4)cc3c2C)CC1`, the concentration at half-maximal activity (AC50) is 10 µM (active).
For `COc1ccc(C(=O)NCC(=O)OCc2cccc(Br)c2)cc1`, the “activity, negative = inhibition” value is -25% (inactive).
Consider `O=C(c1ccccc1-c1nc(-c2ccccc2)no1)N1CCOCC1`, for which the AC50 is 14.1 µM (active).
The same measure, in the same setting: to `Cc1cc(-c2n[nH]c(=S)o2)c(C)n1-c1ccccc1` belongs 12.6 µM (active).
Turning to `NC(=O)N[C@H]1NC(=O)NC1=O`, the “activity, negative = inhibition” value is 5.59% [at 25.6 µM] (inactive).
The same measure, in the same setting: to `C=CCC(C(=O)OC)(C(=O)OC)c1ccc([N+](=O)[O-])cn1` belongs -12.8% (inactive).
Consider `c1csc(CNc2ccnc(-c3ccc4c(c3)OCO4)n2)c1`, for which the activity, negative = inhibition is -22.4% [at 2.29 µM] (inactive).
Still for that read-out and setting: as for `CC(C)Nc1cc(C(F)(F)F)nc(-c2ccccn2)n1`, the figure is -18.4% (inactive).
Turning to `O=C(CNC(=O)c1ccco1)OCc1c(F)cccc1Cl`, the “activity, negative = inhibition” value was 24.8% (inactive).
For the compound `CCS(=O)(=O)c1ccc2oc(Nc3cc(C)cc(C)c3)nc2c1`, the AC50 is 8.91 µM (active).
Turning to `COc1ccccc1CNC(=O)c1cc2c(C)nn(Cc3ccc(F)cc3)c2s1`, the half-maximal activity concentration (AC50) is 2.24 µM (active).
Take `CCCc1ncc(C[n+]2ccccc2C)c(N)n1`: the activity, negative = inhibition was -6.81% [at 25.6 µM] (inactive).
Same read-out and setting: to `O=C(Nc1nc2ccccc2n1CCN1CCCCC1)C1CCCCC1` belongs -20.2% (inactive).
For `N/C(=N\c1nc2ccccc2o1)NC(=O)c1ccccc1F`, the AC50 was 12.6 µM (active).
On the same count and under the same terms, as for `COc1ccc(C(=O)NC(CO)c2nnc(SCc3ccc(Cl)c(Cl)c3)n2C)cc1` (stereo not given), the figure is 14.1 µM (active).
For `Clc1ccc(N2CCCCCC2)nn1`, the “activity, negative = inhibition” value is 4.61% (inactive).

The values are drawn from PubChem BioAssay AID1851 (National Center for Advancing Translational Sciences (NCATS), 2009).
